Measurements as given in PubChem BioAssay AID624151 (Broad Institute, 2012).
In all, about 28,000 compounds went through this assay and about 410 (1.5%) were called active. No stated cut-off is given here; in the data, active means activation above about 52%; inconclusive means no clear call, values can overlap the other calls; inactive means below that. Shown is part of a subset that was picked to be rich in actives.

Assay: mutant p53 pathway re-activators, primary screen, cell-based, SW480, luciferase, single point, HTS (AID 624151)
Settings: SW480 PUMA-promoter luciferase, p53 mutant reactivation; at 9.98 µM; active compounds read high
In the case of `O=C(CSc1nnc(-c2ccccc2F)n1-c1ccccc1)Nc1ccc(Br)cc1`, the activation is reported as -2.35% (inactive). For `COCC#Cc1ccc2c(c1)O[C@H](CN(C)Cc1ccc3c(c1)OCO3)[C@H](C)CN([C@H](C)CO)S2(=O)=O`, the activation was 12.5% (inactive). In the case of `COc1ccc(OC(C)C(=O)Nc2ccc(OC)c(OC)c2)cc1` (stereo unspecified), the activation is reported as 8.88% (inactive). In the case of `C[C@@H]1CCCCO[C@H](CN(C)S(C)(=O)=O)[C@@H](C)CN([C@H](C)CO)C(=O)c2cc(NS(=O)(=O)c3ccc(Cl)cc3)ccc2O1`, the activation is reported as 2.27% (inactive). With `C[C@H](O)C#Cc1cnc2c(c1)C(=O)N([C@@H](C)CO)C[C@H](C)[C@H](CN(C)C(=O)c1ccccc1)O2` the activation was 10.7% (inactive). In the case of `COc1ccccc1NC(=O)CSc1n[nH]c(C)n1`, the activation is reported as -9.46% (inactive). With `CCn1c(SCC(=O)Nc2cc(Cl)c(Cl)cc2Cl)nnc1-c1ccccc1Cl` the activation was -3.77% (inactive). In the case of `O=C(O)CCSc1nnc2c(n1)[nH]c1ccccc12`, the activation is reported as -2.83% (inactive). With `COc1cc(NC(=O)COc2cc(C)c(Br)c(C)c2)c(OC)cc1Cl` the activation was 0.202% (inactive). With `O=C(C[C@H]1C[C@@H]2c3cc(NS(=O)(=O)c4ccc(F)cc4)ccc3O[C@@H]2[C@@H](CO)O1)NCc1cccc(F)c1` the activation was -7.78% (inactive). In the case of `COc1ccc(NC(=O)N(C)C[C@H]2Oc3cc(-c4ccncc4)ccc3S(=O)(=O)N([C@H](C)CO)C[C@H]2C)cc1`, the activation is reported as -12.4% (inactive). In the case of `Cc1cccc(N(CC(=O)Nc2cccc([N+](=O)[O-])c2)S(C)(=O)=O)c1C`, the activation is reported as -1.11% (inactive). With `C[C@@H]1CN([C@H](C)CO)C(=O)c2cc(-c3ccc(C#N)cc3)cnc2O[C@@H]1CN(C)CC1CC1` the activation was -0.916% (inactive). In the case of `O=C(COc1ccc2c(=O)c(-c3ccccc3)coc2c1)Nc1ccc(F)cc1`, the activation is reported as 5.8% (inactive). With `CCOC(=O)c1c(NC(=O)C(C)Oc2ccc3c(C)cc(=O)oc3c2)sc2c1CCC2` (stereo unspecified) the activation was 18.5% (inactive). With `Cc1ccc(C(=O)Oc2ccc(C(=O)CSc3nc4ccccc4o3)cc2)cc1` the activation was 45.6% (inactive). With `C[C@H]1CN([C@@H](C)CO)C(=O)c2cc(-c3cccc(C(=O)N(C)C)c3)cnc2O[C@H]1CN(C)S(=O)(=O)c1ccccc1` the activation was 10.1% (inactive). For `O=C(CSc1ncnc2sc3c(c12)CCCC3)Nc1ccc(F)c(Cl)c1`, the activation was 0.113% (inactive). In the case of `CCc1ccccc1NC(=O)COc1cc(O)c2c(=O)cc(-c3ccccc3)oc2c1`, the activation is reported as -9.5% (inactive). In the case of `COc1ccccc1NC(=O)CN(c1ccc(Br)c(C)c1)S(C)(=O)=O`, the activation is reported as 7.45% (inactive). With `COc1cc(Cl)c(C)cc1NC(=O)CN(C)S(=O)(=O)c1ccc2ccccc2c1` the activation was 14.5% (inactive). With `O=C(CSc1nnc(-c2ccccc2)n1-c1ccccc1)c1cccc([N+](=O)[O-])c1` the activation was -1.58% (inactive). With `Cc1cc(=O)oc2cc(OC(C)C(=O)Nc3ccc(Cl)c(C(F)(F)F)c3)ccc12` (stereo unspecified) the activation was 0.711% (inactive). In the case of `CCc1cc(C(=O)OC)c(NC(=S)Nc2ccc(OC)cc2[N+](=O)[O-])s1`, the activation is reported as 62.7% (active). In the case of `CC(=O)Oc1ccc(C(=O)N(C(=O)c2ccc(OC(C)=O)cc2)c2cc(C)ccn2)cc1`, the activation is reported as 6.89% (inactive). For `COc1ccc(C(=O)CCC(=O)Nc2ccc(Br)cc2)cc1`, the activation was -1.31% (inactive). In the case of `COc1cc(CO)cc(Cl)c1OCc1cccc([N+](=O)[O-])c1`, the activation is reported as 0.353% (inactive). For `C[C@@H]1CN([C@H](C)CO)C(=O)c2cc(-c3cncnc3)cnc2O[C@@H]1CN(C)Cc1ccc(Oc2ccccc2)cc1`, the activation was 9.54% (inactive). With `C[C@H]1CN([C@@H](C)CO)C(=O)c2cc(C#CCN(C)C)cnc2O[C@H]1CN(C)C(=O)Cc1ccccc1` the activation was -0.24% (inactive). In the case of `CC(=O)Nc1ccc(NC(=O)CSc2nnc3c4cc(Br)ccc4n(C)c3n2)cc1`, the activation is reported as -24.7% (inactive). With `CC(NS(=O)(=O)c1ccc(F)cc1)C(=O)Nc1ccc(I)cc1` (stereo unspecified) the activation was -13.8% (inactive). For `C[C@@H]1CN([C@@H](C)CO)S(=O)(=O)c2ccc(-c3cccc(C#N)c3)cc2O[C@@H]1CN(C)Cc1cccc(F)c1`, the activation was -25.7% (inactive). With `Cc1ccc(S(=O)(=O)c2nc(-c3cccs3)oc2NCc2cccnc2)cc1` the activation was -4.49% (inactive). For `C[C@@H]1CN([C@@H](C)CO)S(=O)(=O)c2ccc(C#CC3(O)CCCC3)cc2O[C@H]1CN(C)C(=O)c1ccncc1`, the activation was 7.47% (inactive). For `Cn1c(SCC(=O)Nc2c(Cl)cccc2Cl)nnc1-c1ccc(NC(=O)c2ccc(F)cc2)cc1`, the activation was -1.4% (inactive). With `CC(=O)OC[C@H]1O[C@@H](Oc2c(-c3ccc(O)c(O)c3)oc3cc(O)cc(O)c3c2=O)[C@H](O)[C@@H](O)[C@@H]1O` the activation was 7.83% (inactive). With `Cc1ccnc(NC(c2cccc([N+](=O)[O-])c2)c2ccc3ccc(C)nc3c2O)c1` (stereo unspecified) the activation was -13.9% (inactive). With `Cc1cc2oc(C(=O)Nc3sc4c(c3C(=O)NCc3ccco3)CCC4)c(C)c2cc1C` the activation was -5.36% (inactive). For `COc1ccc(C#Cc2cnc3c(c2)C(=O)N([C@H](C)CO)C[C@H](C)[C@@H](CN(C)C)O3)cc1`, the activation was 0.282% (inactive). With `COc1ccc(NC(=O)C(C)N2c3cccc4cccc(c34)S2(=O)=O)c(OC)c1` (stereo unspecified) the activation was -6.27% (inactive). For `Cc1ccc(OCC(=O)Nc2cc(-c3nc4cc(C)c(C)cc4o3)ccc2C)cc1`, the activation was 39.9% (inactive). In the case of `COCC#Cc1ccc2c(c1)O[C@@H](CN(C)Cc1ccccn1)[C@@H](C)CN([C@@H](C)CO)S2(=O)=O`, the activation is reported as 5.92% (inactive). For `O=C(NCc1ccco1)C1CCCN(S(=O)(=O)c2ccccc2)C1` (stereo unspecified), the activation was -15.8% (inactive). With `Cc1ccc2nc(-c3ccncc3)cc(C(=O)NCc3ccccn3)c2c1` the activation was -3.82% (inactive). In the case of `C[C@H]1CN([C@@H](C)CO)C(=O)c2cc(/C=C/c3ccccc3)cnc2O[C@@H]1CN(C)C(=O)c1ccc(F)cc1`, the activation is reported as 5.51% (inactive). With `COc1cc(NC(=O)COc2ccccc2Br)c(OC)cc1Cl` the activation was 132% (active). With `Cc1ccn2c(NC(=O)C(C)(C)Oc3ccc(Cl)cc3)c(-c3ccc(F)cc3)nc2c1` the activation was -19% (inactive). In the case of `CCn1c(SCC(=O)O)nc2sc3c(c2c1=O)CC(C)(C)OC3`, the activation is reported as 17.9% (inactive). In the case of `Cc1cc(=O)oc2cc(OC(C)C(=O)Nc3ccc(N4CCOCC4)cc3)ccc12` (stereo unspecified), the activation is reported as 7.05% (inactive). In the case of `C[C@@H]1CN([C@H](C)CO)C(=O)c2cc(C#Cc3cccnc3)cnc2O[C@@H]1CN(C)Cc1ccc(F)cc1`, the activation is reported as 5.15% (inactive). In the case of `O=C(CS(=O)(=O)c1ccccc1)Nc1ccc2c(c1)OCCO2`, the activation is reported as 61.6% (active). With `COc1ccccc1NC(=O)C1=C(C)Nc2nnnn2C1c1ccccc1OCc1ccccc1` (stereo unspecified) the activation was 11.3% (inactive). For `Cc1ccc(S(=O)(=O)N(C)C[C@@H]2Oc3c(NC(=O)C4CC4)cccc3C(=O)N([C@H](C)CO)C[C@@H]2C)cc1`, the activation was -8.13% (inactive). With `Cc1cc([N+](=O)[O-])nn1CC(=O)NC(C)C` the activation was -1.03% (inactive). In the case of `Cc1[nH]c2ccccc2c1C(=O)CSc1ccc2ccccc2n1`, the activation is reported as -16.4% (inactive). In the case of `Cc1ccc([N+](=O)[O-])cc1NC(=O)CSC1=NCCS1`, the activation is reported as -5.18% (inactive). With `COc1ccc(NC(=O)CSC2CC(=O)N(c3ccc(F)cc3)C2=O)cc1` (stereo unspecified) the activation was -1.05% (inactive). With `CC(C)c1cnc(NC(=O)Cc2ccccc2)s1` the activation was 118% (active). For `COc1ccc(-c2nnc(SCC(=O)Nc3cccc(SC)c3)n2C)cc1`, the activation was -10.6% (inactive). For `CC(C)(C)c1ccc(OCC(=O)NCc2ccccn2)c(Br)c1`, the activation was 94.5% (active). For `Cc1ccccc1-n1c(C)cc(/C=C2\NC(=O)NC2=O)c1C`, the activation was 22.9% (inactive). With `COc1ccccc1-c1nnc(SCC(=O)Nc2ccccc2)o1` the activation was 28.3% (inactive). With `COc1cc(NC(=O)COc2ccc(Br)cc2)ccc1NC(=O)c1ccccc1Cl` the activation was 20.3% (inactive). For `C[C@@H]1CN([C@H](C)CO)S(=O)(=O)c2ccc(C#C[C@@H](C)O)cc2O[C@H]1CN(C)C(=O)CC1CC1`, the activation was 0.298% (inactive). With `C[C@@H]1CN([C@@H](C)CO)C(=O)c2cc(C#CC(C)(C)O)cnc2O[C@H]1CN(C)Cc1cccc(F)c1` the activation was -7.7% (inactive). In the case of `O=C(CSc1nnc(-c2ccncc2)n1-c1ccc(Cl)cc1)Nc1ccc(C(=O)O)cc1`, the activation is reported as 7.38% (inactive). In the case of `CCCNC(=O)N(C)C[C@H]1Oc2cc(C#CC(C)(C)O)ccc2S(=O)(=O)N([C@H](C)CO)C[C@@H]1C`, the activation is reported as 14.1% (inactive). For `O=C(C[C@@H]1C[C@H]2c3cc(NC(=O)NC4CCCC4)ccc3O[C@H]2[C@H](CO)O1)NCc1cc(F)ccc1F`, the activation was -2.6% (inactive). In the case of `COc1cccc(C#Cc2cnc3c(c2)C(=O)N([C@@H](C)CO)C[C@H](C)[C@@H](CN(C)C(C)=O)O3)c1`, the activation is reported as 1.26% (inactive). In the case of `C[C@@H]1CCCCO[C@@H](CN(C)S(=O)(=O)c2cn(C)cn2)[C@@H](C)CN([C@@H](C)CO)C(=O)c2cc(NC(=O)NC3CCCCC3)ccc2O1`, the activation is reported as 16% (inactive). For `CC(=O)N1C(=S)NC(=O)/C1=C/c1c(Cl)cccc1Cl`, the activation was -5.19% (inactive). For `COc1ccc(N(CC(=O)Nc2ccccc2F)S(C)(=O)=O)cc1`, the activation was -10.8% (inactive). With `C[C@@H]1CN([C@@H](C)CO)S(=O)(=O)c2ccc(/C=C/c3ccccc3)cc2O[C@@H]1CN(C)C(=O)Nc1cc(F)ccc1F` the activation was -25.7% (inactive). In the case of `CCn1cc(CNC(=S)Nc2cc(OC)ccc2OC)cn1`, the activation is reported as -10.5% (inactive). For `COc1ccccc1-c1cnc2c(c1)C(=O)N([C@@H](C)CO)C[C@@H](C)[C@@H](CN(C)C(=O)c1cccnc1)O2`, the activation was 2.65% (inactive). In the case of `COc1ccc(NC(=O)CSc2nncc3ccccc23)c([N+](=O)[O-])c1`, the activation is reported as 4.65% (inactive).
